Compound activity: PubChem, Broad Institute
U2OS ROS induce – inducers of reactive oxygen species in cancer cells | ROS induction (% of piperlongumine), % at 10 µM | U2OS ROS induction, H2DCF-DA fluorescence | 46,000 compounds, 2% hits | AID 624156; in the data active means ROS induction above about 79%, passing the limit was not always enough
A number is an active result; i = inactive. The sample as a whole holds a higher share of hits than the screen did.

SMILES	U2OS ROS induce
O=c1c(-c2nn[nH]n2)coc2ccccc12	i
C[C@H]1CN([C@@H](C)CO)C(=O)c2cc(NC(=O)Nc3ccc4c(c3)OCO4)ccc2O[C@H]1CN(C)C(=O)Nc1ccc(F)cc1	86
Cc1ccccc1Cn1cc(SCC(=O)N2CCCc3ccccc32)c2ccccc21	i
COc1ccc(NC(=O)Nc2ccc3c(c2)CC(=O)N([C@@H](C)CO)C[C@@H](C)[C@@H](CN(C)S(=O)(=O)c2cn(C)cn2)O3)cc1	90
COc1ccc(CC(=O)N(C)C)cc1	i
COc1ccc(CC(=O)Nc2cccc(-c3nnc(-c4ccc(C)cc4)o3)c2)cc1OC	i
C[C@@H]1CN([C@H](C)CO)C(=O)Cc2cc(NS(C)(=O)=O)ccc2O[C@@H]1CN(C)Cc1ccccc1	i
C[C@H](CO)N1C[C@H](C)[C@H](CN(C)C(=O)Nc2ccccc2)Oc2ncc(-c3ccccc3)cc2C1=O	i
C[C@@H]1CN([C@@H](C)CO)C(=O)c2cc(NC(=O)CCN3CCOCC3)ccc2O[C@@H]1CN(C)S(=O)(=O)c1cn(C)cn1	i
O=C1CC(c2csc(-c3ccccc3)n2)C2(CCCCC2)O1 (stereo not given)	i
C/C=C/c1ccc(O)cc1C(=O)C(C)O (stereo not given)	i
COc1ccc(S(=O)(=O)Nc2cccc3c2O[C@H](CN(C)S(=O)(=O)c2ccc(F)cc2)[C@H](C)CN([C@@H](C)CO)C3=O)cc1	i
Cc1cc(C(=O)Nc2cccc3c2O[C@@H](CN(C)S(=O)(=O)c2cn(C)cn2)[C@H](C)CN([C@@H](C)CO)C3=O)n(C)n1	i
COc1ccc(-n2c(SCC(=O)N3CCOCC3)nnc2-c2ccccc2)cc1	i
Cc1nc(SCC(=O)c2cccs2)c2c3c(sc2n1)CCCC3	i
COc1ccc(-n2c(C)nnc2SCC(=O)Nc2cccc(C(F)(F)F)c2)cc1	i
CCN1C(=O)c2cccc3c(S(=O)(=O)N4CCc5ccccc5C4)ccc1c23	i
CC1(C)CC(=O)C2=C(C1)N(Cc1ccco1)C(=O)NC2(C(F)(F)F)C(F)(F)F	i
Cc1ccc(NS(=O)(=O)c2cc(C(=O)Nc3ccccc3C(=O)N3CCCC3)ccc2Cl)cc1C	i
CC(Sc1ncnc2sc3c(c12)CCCC3)C(=O)Nc1cc(C(F)(F)F)ccc1Cl (stereo not given)	i
CCOC(=O)Cn1cnc2c(nnn2-c2ccc(C)cc2)c1=O	i
C[C@H](CO)N1C[C@H](C)[C@H](CN(C)Cc2ccccc2)Oc2ncc(-c3cccc(C(F)(F)F)c3)cc2C1=O	i
COc1ccc(NC(=O)Nc2ccc3c(c2)CC(=O)N([C@@H](C)CO)C[C@H](C)[C@H](CN(C)S(=O)(=O)c2ccc(F)cc2)O3)cc1	97
COc1ccc(C(=O)COc2ccc(NC(=O)c3cccc([N+](=O)[O-])c3)cc2)cc1	i
COc1ccc(OC)c(NC(=O)CSc2nc(-c3ccccc3)cs2)c1	i
SMILES	U2OS ROS induce
CCC(C)NC(=O)c1ccc(NC2=NC3CS(=O)(=O)CC3S2)cc1 (stereo not given)	i
Cn1c(SCC(=O)Nc2ccc(Oc3ccccc3)cc2)nnc1-c1cccs1	i
C[C@H](CO)N1C[C@H](C)[C@H](CN(C)Cc2ccncc2)Oc2ccc(NC(=O)CCCCCC(=O)Nc3ccccc3N)cc2CC1=O	i
C[C@H]1CN([C@@H](C)CO)C(=O)Cc2cc(NS(C)(=O)=O)ccc2O[C@H]1CN(C)Cc1ccccc1	i
CCCN(C(=O)Cc1c(C(=O)O)n(CC)c2ccccc12)c1cccc(Cl)c1	i
Cc1ncc(CO)c(/C=N/O)c1O	i
C[C@@H]1CCCCO[C@@H](CN(C)C(=O)C2CCCCC2)[C@@H](C)CN([C@H](C)CO)C(=O)c2cc(NS(=O)(=O)c3ccc(Cl)cc3)ccc2O1	100.9
C[C@@H]1CN([C@H](C)CO)C(=O)Cc2cc(NS(=O)(=O)c3ccccc3)ccc2O[C@@H]1CN(C)Cc1ccc(C(F)(F)F)cc1	i
O=C(Cn1c(=O)n(-c2ccccc2)c(=O)n1CC(=O)N1CCOCC1)N1CCOCC1	i
